This note sets out measurements from PubChem BioAssay (EPA / NIEHS).

Each structure is given as a SMILES string. Active and inactive are the calls of the source. Rule for the calls: active = hit-call score of the fitted dose curve at least 0.9, where 1 is the maximum; inactive = score below 0.9.

Read-out in assay [1]: Vascular endothelial growth factor receptor 2 (Homo sapiens) (UniProt P35968)
The experiment in a line: BSK_4H_VEGFRII: BioMAP Diversity Plus: 4H Assay for Vascular endothelial growth factor receptor 2 (VEGFR2) Biomarker Activity (AID 2283031). The settings on record: primary human endothelial cells (HUVEC); actives raise or lower the signal. The method in brief: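 Primary human umbilical vein endothelial cells (4H system), 24 h exposure; cell-surface VEGFR2 measured by ELISA. Bidirectional fitting versus DMSO; cytotoxicity checked in parallel by SRB total-protein staining.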

Read-out in assay [2]: Human Leukocyte Antigen - DR isotype (HLADR), HLA-DRA (gene 3122)
The assay is described as follows: BSK_BE3C_HLADR: BioMAP Diversity Plus: BE3C Assay for Human Leukocyte Antigen - DR isotype (HLADR) Biomarker Activity (AID 2283032). The settings on record: primary human bronchial epithelial cells; actives raise or lower the signal. The method in brief: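 Human primary bronchial epithelial cells in the BE3C system were exposed to chemicals for 24 h, after which HLA-DR levels were quantified by ELISA. Activity was fitted bidirectionally, gain or loss of signal, against DMSO as negative control and baseline.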

Read-out in assay [3]: Vascular cell adhesion molecule 1 (VCAM1), VCAM1 (gene 7412)
The assay is described as follows: BSK_4H_VCAM1: BioMAP Diversity Plus: 4H Assay for Vascular cell adhesion molecule 1 (VCAM1) Biomarker Activity (AID 2283033).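 For outcome: cell-surface VCAM-1 protein measured by ELISA.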 The settings on record: primary human endothelial cells (HUVEC); actives raise or lower the signal. The essentials:
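Primary human umbilical vein endothelial cells were exposed to chemicals for 24 h, after which VCAM-1 was quantified by ELISA. Responses were fitted bidirectionally against DMSO as negative control and activity baseline.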

Read-out in assay [4]: Interferon-gamma inducible Protein 10 (IP10), CXCL10 (gene 3627)
The experiment in a line: BSK_BE3C_IP10: BioMAP Diversity Plus: BE3C Assay for Interferon-gamma inducible Protein 10 (IP10) Biomarker Activity (AID 2283034). The settings on record: primary human bronchial epithelial cells; actives raise or lower the signal. The essentials:
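Human primary bronchial epithelial cells were exposed to chemicals for 24 hours, after which IP-10 levels were measured by ELISA. Data were fitted bidirectionally against DMSO, which served as the negative control and activity baseline.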

Read-out in assay [5]: Monokine induced gamma interferon (MIG), CXCL9 (gene 4283)
The assay is described as follows: BSK_BE3C_MIG: BioMAP Diversity Plus: BE3C Assay for Monokine induced gamma interferon (MIG) Biomarker Activity (AID 2283035).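 Note: MIG protein measured by ELISA in BE3C cultures after 24 h of dosing.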 The settings on record: primary human bronchial epithelial cells; actives raise or lower the signal. The method in brief:
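Primary human bronchial epithelial cells treated for 24 h; MIG levels measured by ELISA, fitted bidirectionally versus DMSO. Parallel SRB total-protein staining assessed cytotoxicity.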

Read-out in assay [6]: Transforming growth factor beta 1 (TGFb1), TGFB1 (gene 7040)
The experiment in a line: BSK_BE3C_TGFb1: BioMAP Diversity Plus: BE3C Assay for Transforming growth factor beta 1 (TGFb1) Biomarker Activity (AID 2283036). The settings on record: primary human bronchial epithelial cells; actives raise or lower the signal. The essentials: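 Human primary bronchial epithelial cells (BE3C system) were dosed with chemical and TGF-b1 levels measured by ELISA at 24 h. Activity was fitted bidirectionally relative to DMSO negative control as baseline.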

Read-out in assay [7]: Plasminogen activator inhibitor-1 (PAI1), SERPINE1 (gene 5054)
The experiment in a line: BSK_BE3C_PAI1: BioMAP Diversity Plus: BE3C Assay for Plasminogen activator inhibitor-1 (PAI1) Biomarker Activity (AID 2283037). The settings on record: primary human bronchial epithelial cells; actives raise or lower the signal. The method in brief: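 Human primary bronchial epithelial cells were exposed to chemical for 24 h, then PAI-1 was quantified by ELISA. Activity was fitted bidirectionally relative to the DMSO negative control baseline.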

Read-out in assay [8]: urokinase plasminogen activator (uPA), PLAU (gene 5328)
The experiment in a line: BSK_BE3C_uPA: BioMAP Diversity Plus: BE3C Assay for urokinase plasminogen activator (uPA) Biomarker Activity (AID 2283038).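 For outcome: uPA protein level quantified by ELISA in cell cultures; uPA read one day after compound addition.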 The settings on record: primary human bronchial epithelial cells; actives raise or lower the signal. The essentials:
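Primary human bronchial epithelial cells, uPA measured by ELISA 24 h after dosing. Bidirectional change relative to DMSO; cytotoxicity checked in parallel cultures by sulforhodamine B total-protein staining.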

Read-out in assay [9]: Urokinase-type plasminogen activator receptor (uPAR), PLAUR (gene 5329)
The experiment in a line: BSK_BE3C_uPAR: BioMAP Diversity Plus: BE3C Assay for Urokinase-type plasminogen activator receptor (uPAR) Biomarker Activity (AID 2283039).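 Note: cells exposed to compound for one day before measurement.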 The settings on record: primary human bronchial epithelial cells; actives raise or lower the signal. The essentials: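 Primary human bronchial epithelial cells were dosed with chemical and harvested 24 h later; uPAR was quantified by ELISA. Activity was fitted bidirectionally against DMSO as negative control and baseline.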

Read-out in assay [10]: Interleukin-6 (IL6), IL6 (gene 3569)
The assay is described as follows: BSK_CASM3C_IL6: BioMAP Diversity Plus: CASM3C Assay for Interleukin-6 (IL6) Biomarker Activity for (AID 2283040). The settings on record: primary human coronary artery smooth muscle cells; actives raise or lower the signal.

Read-out in assay [11]: Interleukin-8 (IL8), CXCL8 (gene 3576)
The experiment in a line: BSK_CASM3C_IL8: BioMAP Diversity Plus: CASM3C Assay for Interleukin-8 (IL8) Biomarker Activity (AID 2283042).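 Note: IL-8 protein level quantified by ELISA.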 The settings on record: primary human coronary artery smooth muscle cells; actives raise or lower the signal.

Read-out in assay [12]: Human Leukocyte Antigen - DR isotype (HLADR), HLA-DRA (gene 3122)
The experiment in a line: BSK_CASM3C_HLADR: BioMAP Diversity Plus: CASM3C Assay for Human Leukocyte Antigen - DR isotype (HLADR) Biomarker Activity (AID 2283043).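 Note: cell-surface HLA-DR protein level quantified by ELISA.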 The settings on record: primary human coronary artery smooth muscle cells; actives raise or lower the signal.

Read-out in assay [13]: Macrophage colony-stimulating factor (MCSF), CSF1 (gene 1435)
The assay is described as follows: BSK_CASM3C_MCSF: BioMAP Diversity Plus: CASM3C Assay for Macrophage colony-stimulating factor (MCSF) Biomarker Activity (AID 2283044).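 Note: M-CSF protein amount quantified by ELISA after 24 h exposure.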 The settings on record: primary human coronary artery smooth muscle cells; actives raise or lower the signal.

Read-out in assay [14]: Low-density lipoprotein receptor (LDLR), LDLR (gene 3949)
The assay is described as follows: BSK_CASM3C_LDLR: BioMAP Diversity Plus: CASM3C Assay for Low-density lipoprotein receptor (LDLR) Biomarker Activity (AID 2283045).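 Note: LDLR protein level on the cell surface quantified by ELISA.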 The settings on record: primary human coronary artery smooth muscle cells; actives raise or lower the signal.

Read-out in assay [15]: Monocyte Chemoattractant Protein-1 (MCP1), CCL2 (gene 6347)
The experiment in a line: BSK_CASM3C_MCP1: BioMAP Diversity Plus: CASM3C Assay for Monocyte Chemoattractant Protein-1 (MCP1) Biomarker Activity (AID 2283046).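 Note: MCP-1 level quantified by ELISA 24 h after dosing.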 The settings on record: primary human coronary artery smooth muscle cells; actives raise or lower the signal.

A short description of assay [16]: BSK_CASM3C_Proliferation: Cell Proliferation Assessment in the BioMAP Diversity Plus: CASM3C Assay (AID 2283047).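 Note: sulforhodamine B total protein stain as relative cell number at 560 nm; sub-confluent cells exposed 48 h before staining; fitted both ways against DMSO so gain or loss of cell number.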 The settings on record: primary human coronary artery smooth muscle cells.
Read-out in assay [17]: Monokine induced gamma interferon (MIG), CXCL9 (gene 4283)
The assay is described as follows: BSK_CASM3C_MIG: BioMAP Diversity Plus: CASM3C Assay for Monokine induced gamma interferon (MIG) Biomarker Activity (AID 2283048). The settings on record: primary human coronary artery smooth muscle cells; actives raise or lower the signal.

Read-out in assay [18]: serum amyloid A (SAA), SAA1 (gene 6288)
The assay is described as follows: BSK_CASM3C_SAA: BioMAP Diversity Plus: CASM3C Assay for serum amyloid A (SAA) Biomarker Activity (AID 2283049).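 Note: SAA protein level quantified by ELISA.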 The settings on record: primary human coronary artery smooth muscle cells; actives raise or lower the signal.

Read-out in assay [19]: Tissue plasminogen activator (tPA), PLAT (gene 5327)
The assay is described as follows: BSK_BE3C_tPA: BioMAP Diversity Plus: BE3C Assay for Tissue plasminogen activator (tPA) Biomarker Activity (AID 2283041).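 Note: tPA level quantified by ELISA one day after compound addition.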 The settings on record: primary human bronchial epithelial cells; actives raise or lower the signal. The method in brief: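 Human primary bronchial epithelial cells were dosed with chemical and tPA biomarker levels measured by ELISA 24 hours later. Activity was fitted bidirectionally against DMSO as negative control and baseline.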

Turning to `CCc1cccc(C)c1N(C(=O)CS(=O)(=O)O)C(C)COC` (configuration not stated), the result in [1], in assay [2], in assay [3], in [4], in assay [5] and in [6] was inactive. Further, the outcome in assay [7], in [8], in [9], in assay [10], in assay [11] and in [12] was inactive. For the same compound, the outcome in assay [13], in [14], in [15], in [16], in [17] and in [18] was inactive.

With `CC=C(C)C=CC=C(C)C`, the outcome in assay [1], in assay [3], in assay [4], in assay [5], in [6] and in assay [7] was inactive. For the same compound, the result in assay [9], in [10], in assay [11], in assay [14], in assay [15] and in [17] was inactive. The result in assay [18] was inactive. Further, the AC50 in [2] was 15.9 µM (active); in assay [8], 0.0546 µM (active); in assay [12] it was 3.97 µM (active); in assay [13] it was 0.46 µM (active); in [16], 24 µM (active).

On to `CCCCCCC=O`, for which the result in assay [1], in assay [2], in [3], in assay [4], in assay [5] and in assay [6] was inactive. Further, the outcome in [7], in [8], in assay [9], in assay [10], in assay [11] and in [12] was inactive. Besides, the result in [13], in assay [14], in [15], in assay [17] and in [18] was inactive. Moreover, the AC50 in assay [16] is 0.22 µM (active).

In the case of `CC1(C)CC(O)CC(C)(C)N1[O]`, the outcome in assay [1], in assay [2], in assay [3], in [4], in assay [5] and in assay [6] was inactive. Besides, the outcome in assay [7], in assay [8], in [9], in assay [10], in assay [11] and in [12] was inactive. In addition, the outcome in assay [13], in [14], in assay [15], in assay [16], in [17] and in assay [18] was inactive.

For the compound `Nc1ccc(C(=O)O)cc1`, the outcome in assay [1], in assay [2], in assay [3], in [4], in assay [5] and in assay [6] was inactive. The result in assay [7], in [8], in assay [9], in assay [10], in assay [11] and in assay [12] was inactive. For the same compound, the outcome in [13], in assay [14], in [15], in [16], in assay [17] and in [18] was inactive.

As to `Nc1cccc(N)n1`, the result in assay [1], in assay [2], in assay [3], in assay [4], in [5] and in assay [6] was inactive. Also, the outcome in assay [7], in assay [8], in assay [9], in [10], in assay [19] and in [11] was inactive. The result in assay [12], in [13], in assay [14], in assay [15], in [16] and in assay [17] was inactive. The result in assay [18] was inactive.

`COc1ccc(C(=O)c2ccccc2)c(O)c1`: the result in assay [1], in [2], in [4], in assay [5], in [6] and in assay [7] was inactive. Further, the outcome in [8], in assay [9], in assay [10], in assay [11], in [12] and in assay [13] was inactive. The outcome in assay [14], in assay [15], in [16], in [17] and in assay [18] was inactive. Also, the concentration at half-maximal activity (AC50) in [3] was 29.1 µM (active).

The term AC50 denotes the concentration at which the activity in the assay is half-maximal.
